Screening results from PubChem BioAssay.
Compounds with a hit are over-represented: about 1.8% of the library has one in this group of screens.
IkB signaling: IkB Signaling; ABC-DLBCL IkBa-CBG/CBR dual luciferase ratio, 4 h; response scale: scaled: untreated 0%, proteasome inhibitor 100%; Potency, µM (doses to about 57.1 µM), for the others: at the top dose IkBa stabilization activation; 110,000 compounds, 0.04% hits; active = well fitted curve in the direction sought with a large enough effect in the signal ratio, not every such curve was filed as active; inconclusive = small, poorly fitted or top-dose-only effect, or a change in a side signal; the % refers to the signal ratio;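 note: the direction sought is a rising ratio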
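Curves were fitted separately to fusion (green), unfused (red) and ratio luminescence, then classed by r2, magnitude and activity. Cells: OCI-Ly3, 4 h compound plus doxycycline at 37C; 10 uM MG-132 defined full response.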
Imprint erasure: qHTS Assay for Compounds that Induce Erasure of Genomic Imprints; mouse ES Peg3-LacZ reporter, beta-gal luminescence, 40 h; Potency, µM (series often up to 60.7 µM), for the others: top-dose activity change, positive = activation, usual class: activators; 110,000 compounds, 0.02% hits; AID 1948, 2009
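Gelatin-coated wells received 300 freshly trypsinized female ES cells with a Peg3LacZ-Neo reporter on the maternal allele, then incubated 40 hours at 37C. BetaGlo was added for 5 minutes at room temperature before a single luminescence read.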
p53ts 39C tox: qHTS Screen for Compounds that Selectively Target Cancer Cells with p53 Mutations: Cytotoxicity of p53ts Cells at the Nonpermissive Temperature. AID 902, 2007. Potency, µM (highest dose often 46.1 µM), for inactives: top-dose activity change, negative = cell killing, most hits filed as cytotoxic. H1299-p53A138V viability at 39C, ATP luminescence, 24 h. 130,000 compounds, 1.5% hits; note: % is set by controls: 0 for no effect and ±100 for the full control effect; nearly all actives have a fitted effect of over 55% in size
p53ts 32C tox: qHTS Screen for Compounds that Selectively Target Cancer Cells with p53 Mutations: Cytotoxicity of p53ts Cells at the Permissive Temperature; H1299-p53A138V at 32C, ATP luminescence viability, 24 h; Potency, µM (top dose mostly 46.1 µM), inactives show top-dose activity change, negative = cytotoxicity, hits mostly cytotoxic; 130,000 compounds, 0.93% hits; AID 924, 2007;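 note: 0% = DMSO and -100% = full killing by reference compound; nearly all actives have a fitted effect of over 55% in size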
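H1299-p53 A138V cells (temperature-sensitive p53) exposed 24 h to up to 46 uM compound at 32C, where p53 is wild-type in conformation. Viability read as ATP luminescence and normalised to DMSO and 100 uM tamoxifen. AC50 fitted with the Hill equation.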
Numbers without * were called inactive; ? = inconclusive; / = no result given; ! = not confirmed by another sample; [ ] = dose if it differs, or a comment. Unless noted, calls come from the whole dose curve; as a rule, active = well fitted curve in the direction sought with a large enough effect; inconclusive = small, poorly fitted or top-dose-only effect, or another doubt; inactive = no such curve, though single readings can be large; an effect the other way counts as inactive or inconclusive. Potency is the fitted concentration of half-maximal effect.

SMILES | IkB signaling | Imprint erasure | p53ts 39C tox | p53ts 32C tox
[N-]=[N+]=NC[C@@H]1O[C@@H](n2cnc3c(N)ncnc32)[C@@H]2O[C@@H]21 | -2.1%[11.4 µM] | -6.3%[10.9 µM] | -6.8%[9.22 µM] | 0.8%[9.22 µM]
c1ccc(Nc2nc(-c3cccnc3)cs2)nc1 | ? | -80.9% | 15.8µM* | ?
CN(C)c1nc(N)nc(CSc2nc3cc(Cl)ccc3o2)n1 | -2.2% | -20.4% | 9.9% | -9.3%
O=C(Nc1ccc2c(c1)nc1n2CCOC1)c1ccco1 | ? | -30.4% | ? | 7.94µM*
Cn1c(=O)n2n(c1=O)[C@H]1[C@H](O)[C@H]3O[C@@H]3/C(=N/OCc3ccccc3)[C@@H]1CC2 | / | / | 2.2%[9.22 µM] | 5.4%[9.22 µM]
c1cncc(CNc2nc(-c3ccoc3)nc3ccccc23)c1 | -1.9%[11.4 µM] | ? | 6.6% | 3.6%
CCc1ccc(OCC(=O)Nc2ccc3c(c2)c2ccccc2n3CC)c(Br)c1 | -6.9% | -11.9%[10.9 µM] | 12.6µM* | -12.2%
O=C(CCC1CCCC1)Nc1ccc(OCC(=O)N2CCOCC2)cc1 | / | / | ? | 7.94µM*
Clc1cccc(-n2ncc3c(N4CCCCC4)ncnc32)c1 | ? | -40.9%[10.9 µM] | 6.31µM* | 3.16µM*
COc1ccccc1-c1nc(-c2ccc(C)nc2OC)no1 | -6.4% | -31.9% | ? | ?
CN1c2cc(Cl)ccc2-c2nc(SCC(=O)Nc3ccc(F)cc3F)ncc2S1(=O)=O | 4.4% | -7.5%[10.9 µM] | 10µM* | -12.2%
CN(C)C(=O)CSc1cccc2cccnc12 | ? | -26.2% | -2.3% | -0.4%
c1ccc(Nc2nc(-c3cccs3)cs2)nc1 | ? | -88.3% | ? | 12.6µM*
COc1ccc(NC(=O)c2cc3ccccn3n2)cc1 | ? | -86.1% | 7.94µM* | 10µM*
CN1CCN(C(=O)c2cnn(-c3cccc(Cl)c3)c2C2CCN(C(=O)OC(C)(C)C)CC2)CC1 | ? | 6.5%[10.9 µM] | 9.5% | 4.1%
CC1CC(C)CN(S(=O)(=O)c2ccc(C(=O)Nc3nnc(-c4cccs4)o3)cc2)C1 (stereo not drawn) | 6.3% | -32.1% | 15.8µM* | 6.0%
O=P(O)(O)O[C@@H]1O[C@H](CO)[C@@H](O)[C@H](O)[C@@H]1O | 0.3%[11.4 µM] | -5.3%[10.9 µM] | 2.9%[9.22 µM] | 5.6%[9.22 µM]
Cc1ccccc1Cn1nnc2c(=O)[nH]c(C3CCCN(C(=O)c4ccc(C(C)(C)C)cc4)C3)nc21 (stereo not drawn) | ? | -11.9%[10.9 µM] | 31.6µM* | 8.5%
CCN1CCN(CCCNC(=O)c2cc3c(s2)-c2c(C)cccc2OC3)CC1 | ? | -9.2%[10.9 µM] | 25.1µM* | ?
Cc1ccc(CNC(=O)CSCc2ccccc2C)cc1 | -4.1% | -12.4%[10.9 µM] | -29.2% | 3.1%
Cc1ccc(S(=O)(=O)c2nnn3c2nc(NC(C)C)c2sccc23)cc1 | -0.8% | 16.1%[10.9 µM] | -8.7% | 0.0%
CCCN(C(=O)c1cc2c(s1)-c1ccccc1SC2)c1ccccc1F | ? | -9.9%[10.9 µM] | 25.1µM* | -3.4%
COc1ccc(-n2nc3cc(C)c(N)c(Br)c3n2)cc1 | ? | -28.4% | 12.6µM* | 12.6µM*
O=C(CCS(=O)(=O)c1nc(-c2cccs2)cc(C(F)(F)F)n1)Nc1cccc(O)c1 | 0.4% | 7.1%[10.9 µM] | 12.6µM* | ?
COc1ccc(-n2ncc3c(N4CCCCC4)ncnc32)cc1 | / | / | 3.16µM* | 2.51µM*
SMILES | IkB signaling | Imprint erasure | p53ts 39C tox | p53ts 32C tox
CN(C)CCN(Cc1ccco1)C(=O)c1cc2c(s1)-c1ccccc1OC2 | -1.3% | -20.8%[10.9 µM] | 12.6µM* | -8.5%
Cc1nn(C(C)C(=O)NC2CCCCC2)c(=O)c2c1sc1ccccc12 (stereo not drawn) | ? | -33.5%[10.9 µM] | 10µM* | 12.6µM*
CCOC(=O)c1cnc2ccc(C(=O)OC)cc2c1Nc1ccc(N2CCOCC2)cc1 | 2.4% | -17.0%[10.9 µM] | 12.6µM* | ?
C=C(CO)[C@H]1Cc2c(ccc3c(=O)c4c(oc23)COc2cc(OC)c(OC)cc2-4)O1 | -1.4%[11.4 µM] | / | / | /
O=C(O)Cn1c(=O)oc2cc(S(=O)(=O)NC3CCCCC3)ccc21 | 2.8% | -6.7% | 3.0% | -6.8%
COc1ccc(NC(=O)c2ccc(-c3ccc(-c4noc(C)n4)cc3C)cc2)cc1N1CCN(C)CC1 | ? | -30.6% | 20µM* | ?
CC(C)c1ccc(OC(=O)c2cc(-c3ccc(Cl)cc3)on2)cc1 | -0.8% | 11.9%[10.9 µM] | 11.9% | 3.9%
O=C(Nc1ccccc1)NC1CCS(=O)(=O)C1 (stereo not drawn) | / | / | 7.2% | -0.1%
CCOc1ccccc1N1CCN(Cc2cccc(OC)c2O)CC1 | ? | -4.3% | -0.5% | -4.5%
